From PubChem BioAssay (EPA / NIEHS)
Where “and” joins values, the source holds several entries; their conditions need not be identical. Equal entries are not always repeated. Calls of active or inactive are those of the source. Rule for the calls: active = hit-call score of the fitted dose curve at least 0.9, where 1 is the maximum; inactive = score below 0.9.

Key:
[1] = ATG_DR4_LXR_CIS: Attagene CIS-FACTORIAL HepG2 Assay for human Liver X Receptor (LXR), DR4 submotif (AID 2282929); conditions: HepG2 Attagene DR4 cis-reporter, mRNA transcription; AC50: actives raise or lower the signal unless noted; outcome: actives raise or lower the signal unless noted
Outline: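 Measures endogenous transcription factor activity via a DR4-driven reporter transcript in human HepG2 cells. Compounds incubated 24 h; mRNA quantified by RT-PCR and capillary electrophoresis, analysed as gain or loss of signal versus DMSO.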

[2] = ATG_AP_1_CIS: Attagene CIS-FACTORIAL HepG2 Assay for human Activator Protein 1 (AP-1) (AID 2282931); conditions: HepG2 Attagene cis-factorial AP-1 reporter mRNA; actives raise or lower the signal
Outline: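 Bidirectional concentration-response fitting against DMSO controls. Underlying signal: reporter mRNA from cis-promoter constructs in transiently transfected HepG2, measured after 24 h by RT-PCR and capillary electrophoresis.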

[3] = ATG_AP_2_CIS: Attagene CIS-FACTORIAL HepG2 Assay for human Activator Protein 2 (AP-2) (AID 2282932); conditions: HepG2 AP-2 cis-reporter, Attagene transcription factor profiling; AC50: actives raise or lower the signal unless noted; outcome: actives raise or lower the signal unless noted
Outline: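 Endogenous transcription factor activity is reported through transfected multiplex reporter constructs in HepG2, after 24 h of compound exposure. Transcripts were quantified by RT-PCR and capillary electrophoresis of fluorescent fragments. Bidirectional fit against DMSO.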

[4] = ATG_BRE_CIS: Attagene CIS-FACTORIAL HepG2 Assay for human Bone Morphogenetic Protein (BMP) Response Element (BRE) (AID 2282933); conditions: HepG2 BMP response element reporter, Attagene transcription factor profiling; actives raise or lower the signal
Outline: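 A HepG2 multiplex reporter system measured inducible reporter mRNA 24 h post-dosing. Detection: RT-PCR, 6-FAM primer extension, HpaI digestion, capillary electrophoresis. Activity fitted bidirectionally relative to DMSO.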

[5] = target: Retinoic acid receptor alpha (Homo sapiens) (UniProt P10276); assay: ATG_DR5_RAR_CIS: Attagene CIS-FACTORIAL HepG2 Assay for human Retinoic Acid Receptor Alpha (RARE), DR5 submotif (AID 2282934); conditions: HepG2 Attagene cis-factorial RARE DR5 reporter, mRNA; actives raise or lower the signal
Outline: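 Transient MRTU transfection of HepG2; 24 h compound treatment; TriZol RNA, oligo(dT) RT, PCR, FAM labelling, capillary electrophoresis. Bidirectional fit vs DMSO. Endogenous TF activity at DR5 RARE.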

[6] = target: Transcription factor E2F1 (Homo sapiens) (UniProt Q01094); assay: ATG_E2F_CIS: Attagene CIS-FACTORIAL HepG2 Assay for human E2F Transcription Factor 1 (AID 2282935); conditions: HepG2 Attagene cis-reporter, E2F reporter RNA transcripts; actives raise or lower the signal
Outline: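 Gain or loss of reporter transcript, fitted against DMSO, reflects E2F1-driven transcription. Transiently transfected HepG2 dosed 24 h before RNA isolation. Quantified by fluorescent RT-PCR products separated by capillary electrophoresis.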

[7] = ATG_E_Box_CIS: Attagene CIS-FACTORIAL HepG2 Assay for human Enhancer Box (E-box) (AID 2282936); conditions: HepG2 E-box cis-reporter transcription, actives raise or lower the signal
Outline: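 E-box-driven reporter transcripts measured in transiently transfected HepG2 after 24 h exposure: RNA reverse-transcribed, PCR-amplified, fluorescently labelled, digested and resolved by capillary electrophoresis. Gain or loss relative to DMSO.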

[8] = ATG_M_61_CIS: Attagene CIS-FACTORIAL HepG2 Assay for M61 Transcription Factor (Internal Marker) (AID 2282937); conditions: HepG2 Attagene CIS-FACTORIAL M61 internal marker reporter; actives raise or lower the signal
Outline: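 Fluorescence from labelled cDNA fragments, separated by capillary electrophoresis, quantifies reporter induction. HepG2 cells bearing transiently transfected cis-promoter MRTUs were incubated with test chemical for 24 h; DMSO defined baseline for gain/loss fitting.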

[9] = ATG_EGR_CIS: Attagene CIS-FACTORIAL HepG2 Assay for human Early Growth Response 1 (EGR1) (AID 2282938); conditions: HepG2 Attagene CIS-FACTORIAL EGR reporter mRNA; actives raise or lower the signal
Outline: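 Cell-based multiplex transcription assay: HepG2 carrying transfected cis-element reporter units, 24 h chemical treatment. Fluorescence from capillary electrophoresis of RT-PCR products gives mRNA levels; fitting is bidirectional relative to DMSO.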

[10] = ATG_M_19_CIS: Attagene CIS-FACTORIAL HepG2 Assay for M19 Transcription Factor (Internal Marker) (AID 2282939); conditions: HepG2 Attagene CIS-FACTORIAL M19 internal marker reporter; actives raise or lower the signal
Outline: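 Chemical-treated HepG2 (24 h) with MRTU constructs; reporter transcripts detected by fluorescent RT-PCR fragment analysis on capillary electrophoresis. Internal background marker, DMSO as baseline.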

[11] = ATG_ERE_CIS: Attagene CIS-FACTORIAL HepG2 Assay for Estrogen Response Element (ERE) (AID 2282940); conditions: HepG2 ERE cis-reporter, Attagene RNA transcript; actives raise or lower the signal
Outline: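 Human liver cells (HepG2) bearing transiently transfected, promoter-regulated reporter units were exposed 24 h. Reporter mRNA induction was detected by capillary electrophoresis of labelled RT-PCR products and fitted bidirectionally to DMSO.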

[12] = ATG_Ets_CIS: Attagene CIS-FACTORIAL HepG2 Assay for human Erythroblast Transformation Specific (ETS) (AID 2282941); conditions: HepG2 ETS cis-reporter transcription; AC50: actives raise or lower the signal unless noted; outcome: actives raise or lower the signal unless noted
Outline: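 RT-PCR/capillary electrophoresis fluorescence read-out of reporter mRNA; HepG2 transient multi-reporter transfection; 24 h compound exposure; gain or loss of signal fitted bidirectionally relative to DMSO.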

[13] = ATG_FoxO_CIS: Attagene CIS-FACTORIAL HepG2 Assay for human Forkhead box O (FoxO) (AID 2282943); conditions: HepG2 Attagene cis-reporter, FoxO element, mRNA; actives raise or lower the signal
Outline: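 HepG2, transient MRTU transfection (cis element, endogenous TFs). Dose 24 h. TriZol RNA → oligo(dT) RT → PCR → 6-FAM primer extension → HpaI cut → CE. Gain/loss vs DMSO.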

[14] = ATG_GATA_CIS: Attagene CIS-FACTORIAL HepG2 Assay for human GATA Binding Protein (AID 2282944); conditions: HepG2 GATA cis-element reporter, Attagene multiplex mRNA; actives raise or lower the signal
Outline: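 Transfected cis-reporter HepG2 cells were treated with chemicals for 24 hours. Total RNA was then converted to cDNA, amplified with reporter-specific primers and analysed by fluorescent capillary electrophoresis, using DMSO-treated wells as baseline.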

[15] = ATG_GLI_CIS: Attagene CIS-FACTORIAL HepG2 Assay for human Zinc Finger Protein GLI1 (AID 2282945); conditions: HepG2, Attagene cis-factorial reporter mRNA, GLI element; actives raise or lower the signal
Outline: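 Bidirectional curve fits relative to DMSO, using reporter mRNA levels from RT-PCR plus capillary electrophoresis. Cells were HepG2 transiently carrying cis-regulated reporter constructs, harvested 24 h after dosing.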

[16] = target: Bile acid receptor (Homo sapiens) (UniProt Q96RI1); assay: ATG_IR1_CIS: Attagene CIS-FACTORIAL HepG2 Assay for human Nuclear Receptor Subfamily 1 Group H Member 4 (NR1H4), IR1 submotif (AID 2282946); conditions: IR1 reporter transcription, actives raise or lower the signal
Outline: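 HepG2 cells transiently transfected with multiplexed cis-element reporter units read endogenous transcription factor activity. After 24 h compound exposure, reporter mRNA was quantified by RT-PCR, fluorescent labelling, HpaI digestion and capillary electrophoresis; bidirectional fitting versus DMSO baseline.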

[17] = ATG_GRE_CIS: Attagene CIS-FACTORIAL HepG2 Assay for human Glucocorticoid Response Elements (GRE) (AID 2282947); conditions: HepG2 GRE cis-reporter, Attagene multiplex mRNA; AC50: actives raise or lower the signal unless noted; outcome: actives raise or lower the signal unless noted
Outline: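 Reporter transcripts read by RT-PCR with capillary electrophoresis fluorescence after a 24 h chemical exposure of HepG2 cells transiently transfected with multiple cis-element reporter units. Gain or loss fitted against DMSO.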

[18] = ATG_ISRE_CIS: Attagene CIS-FACTORIAL HepG2 Assay for human Interferon Regulatory Factor 1 (IRF1) binding to an Interferon-Stimulated Response Element (ISRE) (AID 2282948); conditions: HepG2 ISRE cis-reporter (Attagene), mRNA transcription readout; actives raise or lower the signal
Outline: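 Read-out: fluorescent RT-PCR products resolved by capillary electrophoresis, reporting endogenous transcription factor activity via ISRE-driven reporter mRNA in transfected HepG2 cells dosed for 24 h; gain or loss fitted relative to DMSO.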

[19] = target: Hepatocyte nuclear factor 3-beta (Homo sapiens) (UniProt Q9Y261); assay: ATG_FoxA2_CIS: Attagene CIS-FACTORIAL HepG2 Assay for human Forkhead box A2 (FOXA2) (AID 2282942); conditions: HepG2 cis-reporter transcription factor activity, 24 h; actives raise or lower the signal
Outline: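 In transiently transfected human HepG2 cells, promoter-driven reporter mRNA levels after 24 h chemical exposure are determined via RT-PCR with capillary electrophoresis. DMSO serves as baseline for bidirectional fitting.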

Measured: AC50

Transcription factor E2F1 (Homo sapiens), sequence (Q01094 whole entry, looked up): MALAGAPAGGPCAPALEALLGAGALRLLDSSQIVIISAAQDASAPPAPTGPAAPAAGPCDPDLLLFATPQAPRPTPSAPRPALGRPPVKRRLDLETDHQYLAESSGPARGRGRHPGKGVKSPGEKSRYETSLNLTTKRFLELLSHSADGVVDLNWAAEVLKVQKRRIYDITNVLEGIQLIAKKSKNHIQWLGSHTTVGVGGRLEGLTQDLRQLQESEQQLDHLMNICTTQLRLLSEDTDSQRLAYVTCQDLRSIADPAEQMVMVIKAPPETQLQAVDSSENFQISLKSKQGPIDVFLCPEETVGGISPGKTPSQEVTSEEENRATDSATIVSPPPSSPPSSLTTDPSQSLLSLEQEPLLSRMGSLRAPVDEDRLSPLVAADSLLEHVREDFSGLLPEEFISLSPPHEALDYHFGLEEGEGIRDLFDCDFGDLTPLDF
Retinoic acid receptor alpha (Homo sapiens), sequence (P10276 whole entry, looked up): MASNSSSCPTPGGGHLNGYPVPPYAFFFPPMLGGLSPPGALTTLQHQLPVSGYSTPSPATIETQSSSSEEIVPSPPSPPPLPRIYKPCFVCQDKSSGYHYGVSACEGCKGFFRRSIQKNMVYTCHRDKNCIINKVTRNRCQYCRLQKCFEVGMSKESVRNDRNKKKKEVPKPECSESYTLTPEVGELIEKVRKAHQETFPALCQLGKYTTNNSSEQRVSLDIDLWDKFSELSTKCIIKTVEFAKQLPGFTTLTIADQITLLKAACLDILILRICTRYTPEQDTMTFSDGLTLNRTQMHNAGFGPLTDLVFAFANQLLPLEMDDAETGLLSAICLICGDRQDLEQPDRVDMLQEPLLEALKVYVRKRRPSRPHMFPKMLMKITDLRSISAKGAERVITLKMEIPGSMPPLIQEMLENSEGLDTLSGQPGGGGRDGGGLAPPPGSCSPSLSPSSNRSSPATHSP
Bile acid receptor (Homo sapiens), sequence (Q96RI1 whole entry, looked up): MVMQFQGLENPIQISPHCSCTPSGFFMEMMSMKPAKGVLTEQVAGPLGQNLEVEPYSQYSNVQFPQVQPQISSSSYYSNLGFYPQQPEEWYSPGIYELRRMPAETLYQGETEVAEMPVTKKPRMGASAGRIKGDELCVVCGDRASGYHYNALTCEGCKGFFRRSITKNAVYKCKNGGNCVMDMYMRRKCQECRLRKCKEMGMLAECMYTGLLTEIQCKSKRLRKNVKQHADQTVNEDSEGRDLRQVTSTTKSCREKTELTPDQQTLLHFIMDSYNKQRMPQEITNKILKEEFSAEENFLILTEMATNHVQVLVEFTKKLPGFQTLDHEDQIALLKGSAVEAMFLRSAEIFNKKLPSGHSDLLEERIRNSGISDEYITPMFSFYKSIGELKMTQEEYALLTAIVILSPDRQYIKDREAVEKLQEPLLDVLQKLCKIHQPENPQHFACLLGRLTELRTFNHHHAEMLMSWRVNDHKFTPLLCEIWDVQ
Hepatocyte nuclear factor 3-beta (Homo sapiens), sequence (Q9Y261 whole entry, looked up): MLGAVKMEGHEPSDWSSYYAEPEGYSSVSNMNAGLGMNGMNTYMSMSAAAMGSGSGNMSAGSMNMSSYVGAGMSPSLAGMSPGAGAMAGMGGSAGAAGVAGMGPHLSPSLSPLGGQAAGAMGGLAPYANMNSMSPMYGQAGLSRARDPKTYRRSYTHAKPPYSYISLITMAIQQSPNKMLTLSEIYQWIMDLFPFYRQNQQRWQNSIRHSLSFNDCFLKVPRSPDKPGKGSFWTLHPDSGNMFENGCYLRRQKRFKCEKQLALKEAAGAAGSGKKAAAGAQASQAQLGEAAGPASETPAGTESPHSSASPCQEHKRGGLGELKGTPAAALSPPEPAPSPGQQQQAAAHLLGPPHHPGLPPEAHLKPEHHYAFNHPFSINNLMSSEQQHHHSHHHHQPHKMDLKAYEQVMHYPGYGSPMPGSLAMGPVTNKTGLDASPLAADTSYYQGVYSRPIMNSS

CCc1cccc(CC)c1NC(=O)C(=O)O
not listed: [19]
inactive: all other assays above

Cc1cc(=O)oc2cc(O)ccc12
active: [11] 41.8 µM and 58.5 µM
not listed: [4] | [5] | [14] | [16] | [17] | [19]
inactive: all other assays above

CCCCCCCCCCCCCCC
not listed: [3] | [4] | [11] | [16]
inactive: all other assays above

O=CC(F)(F)C(F)(F)C(F)(F)C(F)F
not listed: [3] | [14] | [19]
inactive: all other assays above

CCCCCCCCCC=CCC1CC(=O)OC1=O (stereo not drawn)
not listed: [5] | [11] | [17]
inactive: all other assays above

CCOCCOCC
not listed: [10] | [14] | [17] | [19]
inactive: all other assays above
